Out of some 2,200 compounds screened, about 480 (22%) were called active. The rule behind the calls is not given here. The list is a sample of the results. Results with a measured potency or affinity are listed apart.
Assay: S. Typhimurium GFP fluorescence dose response in modified counterscreen for PhoP regulon inhibitor project (AID 1981)
Conditions: 4 h; series mostly up to 150 µM

| Structure (SMILES) | outcome |
| --- | --- |
| CCOC(=O)C1=NNC2(c3ccc(Cl)cc3)C(=O)N(c3cc(C)cc(C)c3)C(=O)C12 (centres undefined) | inactive |
| CCn1nc(C(=O)OC(C(=O)c2c[nH]c3ccccc23)c2ccccc2)c2ccccc2c1=O (centres undefined) | inactive |
| COc1cccc(/C=N/NC(=O)c2ccc(-c3ccccc3)cc2)c1O | inactive |
| Cc1ccc(/C=N/NC(=O)Cn2cnc3ccccc32)o1 | inactive |
| c1ccc2c(N3CCCCCC3)nc(-c3ccncc3)nc2c1 | inactive |
| Brc1ccc(OCCn2ccnc2)cc1 | inactive |
| Oc1ccccc1-c1nc(/C=C/c2ccccc2)nn1-c1ccccc1 | inactive |
| Cc1cc(C)c(NC(=S)NC(=O)c2ccc(-c3ccccc3)cc2)c(C)c1 | inactive |
| CC(C)OC(=O)c1ccc(NC(=O)c2ccccc2)cc1 | inactive |
| O=C(Cc1cccs1)N(c1ccccc1)C1C=CS(=O)(=O)C1 (centres undefined) | inactive |
| Oc1[nH]c(=S)sc1/C=C1\C(c2ccccc2)=Nc2ccccc21 | inactive |
| Oc1ccc(Br)cc1-c1ccn[nH]1 | inactive |
| O=C(CSc1nc2ccccc2[nH]1)Nc1ccc(F)c(F)c1 | inactive |
| Cc1ccc(O)c(-c2cc(-c3ccccc3C)[nH]n2)c1 | inactive |
| Clc1c(OCCCn2ccnc2)ccc2ccccc12 | inactive |
| Cc1ccc(C)n1-c1cc([N+](=O)[O-])ccc1-n1ccnc1 | inactive |
| CN(CCO)Cc1csc2ccc(Br)cc12 | inactive |
| O=C(Nc1cccc2ccccc12)OC1C=CS(=O)(=O)C1 (centres undefined) | inactive |
| CN(C)C=NC(=O)c1[nH]c2ccc(Cl)cc2c1-c1ccccc1 | inactive |
| Cn1cnnc1SCC(=O)Nc1cccc(C(=O)O)c1 | inactive |
| Cc1nnc(SC(C)C(=O)Nc2ccc(S(=O)(=O)N3CCCCCC3)cc2)s1 (centres undefined) | inactive |
| CCOC(=O)N1CCN(C(=O)c2cn(CC(C)C)c(=O)c3c2c2ccccc2n3C)CC1 | inactive |
| CCOC(=O)c1cn(CC)c2cc(N3CCOCC3)c(F)cc2c1=O | inactive |

| Structure (SMILES) | outcome |
| --- | --- |
| N#CC1=C(S)N(c2ccccc2)C(c2ccc(-c3ccccc3Cl)o2)NC1=O (centres undefined) | inactive |
| Cc1ccc(O)c(-c2cc(-c3cccc(F)c3)n[nH]2)c1 | inactive |
| Cc1ccc2nc(C)c(CN3CCN(c4ccc([N+](=O)[O-])cc4Cl)CC3)n2c1 | inactive |
| O=S(=O)(Nc1ccc(Cc2ccncc2)cc1)c1ccc(Br)s1 | inactive |
| Nc1ccc2oc(=O)c3ccccc3c2c1 | inactive |
| Nc1ccc2oc3ccc(N)cc3c(=O)c2c1 | inactive |
| COc1ccc(-n2ncc(S(=O)(=O)c3ccccc3)c2-c2ccc(Cl)cc2)cc1 | inactive |
| COc1ccc2nc(SCC(=O)N(C)C3CCCCC3)c(C#N)cc2c1 | inactive |
| CCCn1c(SCC(=O)NCCc2ccccc2)nnc1-c1cccnc1 | inactive |
| Cc1ccc(-c2[nH]c(-c3ccc(Cl)cc3)nc2SCC(=O)NCC2CCCO2)cc1 (centres undefined) | inactive |
| S=C(NN=C1C2CC3CC(C2)CC1C3)Nc1ccccc1 | inactive |
| Cc1ccc(C(C(=O)NCc2ccco2)N(CCc2ccccc2)C(=O)Cn2nnc3ccccc32)o1 (centres undefined) | inactive |
| O=C(Nc1cccc(-c2cn3cccnc3n2)c1)c1ccco1 | inactive |
| Cn1c(NCc2ccccc2O)nc2ccccc21 | inactive |
| N/C(=N\OC(=O)c1ccc(F)cc1)c1nonc1N | inactive |
| CNC(=O)c1ccc(-c2ccc(F)cc2)s1 | inactive |
| COc1cc(/C=C2/SC(=S)N(CC(=O)Nc3cccnc3)C2=O)cc(OC)c1OC | inactive |
| CCCCCCC(=O)N(O)C1CC(=O)N(c2ccc(C)cc2)C1=O (centres undefined) | inactive |
| C=CCNC(=S)NNC(=O)c1cccn(Cc2ccc(Cl)cc2)c1=O | inactive |
| Nc1cc(Br)c(N)c(Br)c1 | inactive |
| CC(=O)NC1C(c2nc3ccccc3s2)=C(c2ccccc2)C(=O)N1c1ccc(C)cc1 (centres undefined) | inactive |
| CC1Cc2ccccc2N1C(=O)COC(=O)c1ccc(S(=O)(=O)N(C)C)cc1 (centres undefined) | inactive |
| COC(=O)Cc1c(O)ccn(Cc2ccc(F)cc2)c1=O | inactive |

| Structure (SMILES) | outcome |
| --- | --- |
| CCc1c(C)c2cc(Cl)c(O)c(CN(C)C)c2oc1=O | inactive |
| CC1=CC(C)(C)n2c(O)c(C3=NC(=S)NC3=O)c3cc(OC(=O)c4cccc5ccccc45)cc1c32 | inactive |
| N=c1n(CC(=O)c2ccc([N+](=O)[O-])cc2)c2ccccc2n1Cc1ccccc1 | inactive |
| Cn1c(=N)n(CC(=O)c2ccc(Br)s2)c2ccccc21 | inactive |
| COc1cc(S(=O)(=O)N2CCCCC2)ccc1NC=O | inactive |
| NC1=Nc2ccccc2Oc2ccccc21 | inactive |
| NC1=NC(=Nc2cccc(Cl)c2)c2ccccc21 | inactive |
| c1ccc2c(C3=NNC(=NC4CCCCC4)SC3)c[nH]c2c1 | inactive |
| CN(C)S(=O)(=O)Nc1ccc(C(=O)O)cc1 | inactive |
| COc1cccc(OCC(O)CN2CCN(c3ccccn3)CC2)c1 (centres undefined) | inactive |
| Cn1c(SCC(=O)NC(=O)c2cccc([N+](=O)[O-])c2)nnc1-c1ccc(F)cc1 | inactive |
| O=C(Cn1cc[n+](CC(=O)c2ccccc2)c1)c1ccccc1 | inactive |
| C/C(=N/Nc1nc(-c2ccccc2)cc(-c2ccc(F)cc2)n1)c1cccc(N)c1 | inactive |
| c1ccc(-c2nnc(SCCC3OCCCO3)o2)cc1 | inactive |
| CC1(C)CC2CC(C)(CN2C(=O)COC(=O)c2n[nH]c(=O)c3ccccc23)C1 (centres undefined) | inactive |
| Fc1ccccc1COc1ccc(Br)cc1CNCc1ccncc1 | inactive |
| c1ccc(COc2ccccc2CNCc2cccnc2)cc1 | inactive |
| O=[N+]([O-])c1ccccc1CNc1ccc(F)c(Cl)c1 | inactive |
| O=c1cc(CSc2nc(NCc3ccccc3)c3ccccc3n2)nc2ccc(Cl)cn12 | inactive |
| N#CCCN(C(=O)CN1C(=O)NC2(CCCC2)C1=O)c1ccccc1F | inactive |
| O=C(CCNS(=O)(=O)c1cccc2nsnc12)Nc1ccc2c(c1)OCCO2 | inactive |
| Cc1nc2c(=O)n(C)c(=O)n(C)c2nc1Cl | inactive |
| Cc1cc(C)nc(/N=C(\N)Nc2ccc(SC(F)F)cc2)n1 | inactive |

| Structure (SMILES) | outcome |
| --- | --- |
| CC(=O)c1c(C)[nH]c(C(=O)CSc2nnc(-c3ccco3)n2Cc2ccccc2)c1C | inactive |
| Cc1ccc(S(=O)(=O)c2cn(Cc3ccc(F)cc3)c3cc4c(cc3c2=O)OCO4)cc1 | inactive |
| O=C(Cn1nc(Cc2cccnc2)c2ccccc2c1=O)NCc1ccc2c(c1)OCO2 | inactive |
| O=C(O)c1cc(NCc2ccc3c(c2)OCO3)ccc1N1CCOCC1 | inactive |
| CCn1cc(C(=O)O)c(=O)c2cc(Br)ccc21 | inactive |
| Cc1cccc(C(=O)O/N=C2\CCSc3ccc(C)cc32)c1 | inactive |
| Cc1cccc(OCC(=O)N(Cc2cccs2)C2CCS(=O)(=O)C2)c1C (centres undefined) | inactive |
| O=c1c2c([nH]c3ccccc13)CCCCC2 | inactive |
| CCCOc1ccc(/C=N/O)cc1 | inactive |
| O=C(C[n+]1cc(-c2ccccc2)n2c1CCCCC2)c1ccc(Cl)cc1 | inactive |
| C/C(=N/Nc1nc(-c2ccc(Cl)cc2)cs1)c1cccs1 | inactive |
| Clc1ccc(C[n+]2cc(-c3ccc(Cl)cc3)n3c2CCC3)cc1 | inactive |
| CCN(CC)CC(=O)Nc1nc(-c2ccc(Cl)cc2)cs1 | inactive |
| Clc1ccc(-c2c[n+](Cc3ccc(Cl)cc3Cl)c3n2CCCCC3)cc1 | inactive |
| CCOC(=O)Cc1ccc(NS(=O)(=O)c2ccc(SC)cc2)cc1 | inactive |
| CCOC(=O)N1CCN(C(=O)c2ccc(NC(=O)c3ccc(C)cc3)cc2)CC1 | inactive |
| O=C(O)C1CCC(N2C(=O)C3CCCCC3C2=O)CC1 (centres undefined) | inactive |
| COC(=O)c1sccc1NC(=O)c1cccnc1 | inactive |
| Cc1ccc(Nc2nnc(C3C(=O)N(C)C4(C)CC3c3cc(Br)ccc3O4)s2)cc1 (centres undefined) | inactive |
| Cc1ccc(S(=O)(=O)c2c(C(=O)c3ccccc3)cnc3cc4c(cc23)OCCO4)cc1 | inactive |
| CC1(C)CC(=O)C2=C(C1)N(Cc1ccccc1)C(=O)C2(O)C(F)(F)F (centres undefined) | inactive |
| CCN1C(=O)/C(=C/N2CC(C)CC(C)C2)SC1=S (centres undefined) | inactive |
| CN(CCO)c1cc(Sc2nc3ccccc3s2)c2nonc2c1[N+](=O)[O-] | inactive |

| Structure (SMILES) | outcome |
| --- | --- |
| O=C(CSc1n[nH]c(=O)[nH]c1=O)N/N=C/c1ccccc1 | inactive |
| O=C(CSc1nc2ccccc2s1)Nc1ccc(N2CCOCC2)c(Cl)c1 | inactive |
| Cc1ccsc1/C=N/NC(=O)Cn1cnc2ccccc21 | inactive |
| Cc1cc([N+](=O)[O-])ccc1NC(=O)Cc1ccc(F)cc1 | inactive |
| Cc1ccccc1-n1c(C)cc(/C=N/Nc2ccc([N+](=O)[O-])cn2)c1C | inactive |
| Cc1ccc([N+](=O)[O-])cc1NC(=S)NC(=O)C(C)(C)C | inactive |
| COc1ccc(NC(=O)c2sccc2SCC#N)cc1 | inactive |
| CC(=S)c1c(C)cc2cc(C)ccn12 | inactive |
| CN(C)c1ccnc(Oc2ccc(F)cc2)c1C#N | inactive |
| CCn1c(SCc2ccc(F)cc2)nnc1C1CCN(S(=O)(=O)c2ccc(OC)cc2)CC1 | inactive |
| Cc1ccc(C(C)C)c(OCC(=O)Nn2c(=O)[nH]c3ccccc3c2=O)c1 | inactive |
| COc1ccc(S(=O)(=O)N2Cc3ccccc3CC2C(=O)N2CCOCC2)cc1OC (centres undefined) | inactive |
| CCNC(=O)NC1(C(=O)Nc2ccc3c(c2)OCCO3)CCCCC1 | inactive |
| CCN(CC)c1ccc(S(=O)(=O)Nc2cc(Cl)ccc2Cl)cc1NC(=S)NC(=O)C1CCCC1 | inactive |
| CCN1CCN(Cc2ccc(C)cc2C)CC1 | inactive |
| Cc1ccc(C2NNC(=O)C2NC(=O)c2ccccc2)cc1 (centres undefined) | inactive |
| Cc1nc(N)sc1Cc1ccc2c(c1)OCO2 | inactive |
| C=CCNc1sc(C(=O)c2ccc(C)cc2)c(N)c1C#N | inactive |
| COC(=O)C(CCSC)NC(=O)c1cccc([N+](=O)[O-])c1 (centres undefined) | inactive |
| NC(=O)c1cnn(Cc2ccc(Cl)cc2)c1N | inactive |
| Cc1nc2c(Cl)cccc2c2c1CC(CBr)O2 (centres undefined) | inactive |
| CC(=O)NC12CC3CC(C1)CC(C(=O)OCC(=O)c1ccc4c(c1)OCCO4)(C3)C2 | inactive |

Source: PubChem BioAssay AID1981 (Southern Research Specialized Biocontainment Screening …, 2009)
